Assay outcomes from PubChem BioAssay.
YB-1 expr inh = YB-1 expression inhibition | U2OS, qRT-PCR YB-1 vs CDIP delta delta Cp, 16 h; stronger effect = higher value; zero = DMSO, each unit about twofold | delta delta Cp (YB-1 minus CDIP) (no concentration beside the values) | 30,000 compounds, 0.37% hits;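 active = delta delta Cp rounded down to an integer at or above 3, about 3 SD of DMSO wells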;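 also: higher means less YB-1 transcript or more CDIP transcript relative to DMSO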
U2OS ROS induce = cancer cell ROS induction | U2OS ROS induction, H2DCF-DA fluorescence | 46,000 compounds, 2% hits | AID 624156 | ROS induction (% of piperlongumine), % at 10 µM; in the data active = ROS induction above about 79%, passing the limit was not always enough; inconclusive = no clear call, values can overlap the other calls;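 also: 0% = DMSO vehicle median and 100% = reference compound median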
* marks the source's active call; other numbers are inactive results; u = inconclusive; x = no result shown. An excerpt weighted towards active compounds, which were near 2.1% of everything screened.

SMILES	YB-1 expr inh	U2OS ROS induce
Cc1ccc(-n2c(SCC(=O)C(C)(C)C)nc3ccccc3c2=O)cc1	x	1
COCCOC(=O)N1C(=O)[C@@]2(c3cc(C#CC4=CCCCC4)ccc31)[C@H](c1ccccc1OCCO)N1[C@H](c3ccccc3)[C@H](c3ccccc3)OC(=O)[C@H]1[C@@H]2C(N)=O	-0.06	84*
C[C@@H]1CN([C@H](C)CO)C(=O)c2cccc(NC(=O)Nc3cccc4ccccc34)c2O[C@H]1CN(C)S(=O)(=O)c1ccccc1	-0.098	1
O=C(N/N=C/c1ccc(O)cc1O)c1ccccc1O	0.56	-8
COc1cccc(C(=O)c2sc3nsc(SCc4ccccc4)c3c2N)c1	0.29	335*
C[C@@H]1CCCCO[C@H](CN(C)S(=O)(=O)c2ccc(F)cc2)[C@@H](C)CN([C@H](C)CO)C(=O)c2cc(NC(=O)NC3CCCCC3)ccc2O1	-0.097	166*
CC(C)NC(=O)N(C)C[C@@H]1Oc2ncc(/C=C/c3ccccc3)cc2C(=O)N([C@H](C)CO)C[C@@H]1C	-1.4	15
O=S(=O)(c1ccc(-c2ccccn2)s1)N1CCCCC1	-0.12	-6
CCC(C(=O)NC1CCCCC1)n1c(C(=O)OC)cc2sc(Cl)cc21 (stereo unspecified)	x	1
COc1ccc([Si](C)(C)[C@@H]2[C@@H](CCn3cc(CCO)nn3)O[C@]3(C(=O)N(Cc4cccc(N5CCOC5=O)c4)c4ccccc43)[C@H]2C)cc1	-0.089	116*
C[C@@H]1CCCCO[C@@H](CN(C)S(=O)(=O)c2ccc(Cl)cc2)[C@@H](C)CN([C@H](C)CO)C(=O)c2cc(NS(=O)(=O)c3ccc(Cl)cc3)ccc2O1	-0.85	u
Cc1ccc(NC(=O)Nc2ccc(C(C)(C)C)cc2)cc1	x	-18
O=C(Oc1cccc2cccnc12)N1c2ccccc2Sc2ccccc21	x	10
C=CCNC(=O)[C@@H]1[C@H]2C(=O)O[C@H](c3ccccc3)[C@H](c3ccccc3)N2[C@H](c2ccccc2OCCO)[C@@]12C(=O)Nc1ccc(C#CCC(C(=O)OC)C(=O)OC)cc12	-0.68	192*
Cc1cc(C)c2c(n1)sc1c(=O)n(NC(=O)Nc3ccccc3)c(C)nc12	x	12
N#Cc1cccnc1N1CCN(C(=O)Nc2cccc3ccccc23)CC1	x	-11
Cc1ccc(S(=O)(=O)Nc2ccc3c(c2)C(=O)N([C@@H](C)CO)C[C@H](C)[C@@H](CN(C)Cc2ccc(Oc4ccccc4)cc2)O3)cc1	0.13	110*
O=S(=O)(/N=C(\OC1CCCCC1)c1ccccc1)c1ccccc1	x	-2
Cc1ccc(S(=O)(=O)Nc2ccc3c(c2)C(=O)N([C@@H](C)CO)C[C@H](C)[C@H](CN(C)C(=O)Nc2ccccc2)O3)cc1	-0.34	2
N#Cc1c(N)nc(SCC(=O)c2ccc3ccccc3c2)c(C#N)c1-c1cccc(F)c1	x	23
CCN(CC(=O)Nc1cccc(C)c1)S(=O)(=O)c1ccc(Br)cc1	x	131*
COc1ccc(S(=O)(=O)Nc2ccc3c(c2)C(=O)N([C@H](C)CO)C[C@H](C)[C@H](CN(C)S(=O)(=O)c2ccc(Cl)cc2)OCCCC[C@@H](C)O3)cc1	-0.027	91*
O=C(NCCc1cn2ccccc2n1)c1cccc(C(F)(F)F)c1	x	-6
O=C1NN=C(c2ccccc2)/C1=C1\OC(c2ccccc2)=CS1	-0.29	138*
